A number with no mark means an inactive call. Results filed as inconclusive are left out. Activity calls are given as the source filed them. Unless noted, calls come from the whole dose curve; as a rule, active = well fitted curve in the direction sought with a large enough effect in the repeat runs; inconclusive = weak or mixed curves; inactive = no such curve, though single readings can be large; an effect the other way counts as inactive or inconclusive.

Assay [1] can be described thus: qHTS assay to test for compound auto fluorescence at 535 nm (green) in HEK293 cells (AID 720680).
Assay [2] is described as follows: qHTS assay to test for compound auto fluorescence at 460 nm (blue) in HEK293 cell free culture (AID 720681). A digest of the protocol:
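Test compounds were pinned into cell-free culture medium (DMEM with 10% FBS) and fluorescence was read directly at Ex/Em 405/460 nm. Signals were expressed as fluorescence equivalents of triamterene, with DMSO vehicle as control.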

Assay [3] in a line: qHTS assay to test for compound auto fluorescence at 535 nm (green) in HEK293 cell free culture (AID 720682). A digest of the protocol: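 Green-label autofluorescence (485 nm excitation, 535 nm emission) measured on compound added to cell-free culture medium (DMEM, 10% FBS). Output is expressed relative to fluorescein.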
Assay [4] can be described thus: qHTS assay to test for compound auto fluorescence at 590 nm (red) in HEK293 cell free culture (AID 720683). In a few lines:
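Tox21 10K library compounds were pinned into cell-free DMEM with 10% FBS and fluorescence was read at excitation 540 nm. Activity is expressed as Rose Bengal sodium equivalency.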
In general terms: In qHTS, concentration-response curves come from the screen itself.

Assay [5] is described as follows: qHTS assay to test for compound auto fluorescence at 590 nm (red) in HepG2 cell free culture (AID 720684). A digest of the protocol: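 Ex 540 / Em 590 nm read of compound in cell-free MEM (10% FBS). Rose Bengal sodium reference.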
Assay [6] in a line: qHTS assay to test for compound auto fluorescence at 460 nm (blue) in HepG2 cell free culture (AID 720685). A digest of the protocol: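 Cell-free plates of MEM plus 10% FBS received 23 nL compound or DMSO vehicle; blue-channel (405/460 nm) intensity scored against triamterene as reference fluorophore.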
The nature of assay [7]: qHTS assay to test for compound auto fluorescence at 535 nm (green) in HepG2 cell free culture (AID 720686).
A short description of assay [8]: qHTS assay to test for compound auto fluorescence at 460 nm (blue) in HepG2 cells (AID 720687). A digest of the protocol: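 Cells (2,000/well in MEM with 10% FBS) attached overnight at 37 C, then were exposed to compound or DMSO for 1 hr at 37 C, 5% CO2. Fluorescence read at Ex/Em 405/460 nm, expressed as triamterene-equivalent signal.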
Assay [9] addresses Glucocorticoid receptor (Homo sapiens) (UniProt P04150). The assay is described as follows: qHTS assay to identify small molecule agonists of the glucocorticoid receptor (GR) signaling pathway (AID 720691; active = well fitted activation curve with a large enough effect in the signal ratio in the repeat runs, not every such curve was filed as active; the % refers to the signal ratio). The settings on record: GR-bla HeLa, beta-lactamase reporter ratio, 18 h; activation: at 62.4 µM (top of the series). In a few lines: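 Cells: GR-bla HeLa, endogenous GR with stably integrated GRE-beta-lactamase reporter. Treatment 18 h, 37 C, compounds delivered in DMSO. Detection via LiveBLAzer B/G FRET substrate, 2 h RT, fluorescence intensity.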

A short description of assay [10]: qHTS assay for identifying genotoxic compounds that show differential cytotoxicity against isogenic chicken DT40 cell lines with known DNA damage response pathways - wild type cell line (AID 743012). Note: nearly all actives have a fitted effect of over 60% in size. Note: potency is the fitted concentration of half-maximal effect. A digest of the protocol:
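Luminescent ATP viability signal (CellTiter-Glo, 30 min RT) recorded after wild type DT40 cells were incubated with compounds for 40 h at 37 C/5% CO2.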

The nature of assay [11]: qHTS assay for identifying genotoxic compounds that show differential cytotoxicity against isogenic chicken DT40 cell lines with known DNA damage response pathways - Rev3 mutant cell line (AID 743014). Note: nearly all actives have a fitted effect of over 55% in size. Note: potency is the fitted concentration of half-maximal effect.
Assay [12] is described as follows: qHTS assay for identifying genotoxic compounds that show differential cytotoxicity against isogenic chicken DT40 cell lines with known DNA damage response pathways - Rad54/Ku70 mutant cell line (AID 743015). Note: nearly all actives have a fitted effect of over 60% in size. Note: potency is the fitted concentration of half-maximal effect.
The target of assay [13] is Androgen receptor (Homo sapiens) (UniProt P10275). The assay is described as follows: qHTS assay to identify small molecule agonists of the androgen receptor (AR) signaling pathway using the MDA cell line (AID 743040; note: nearly all actives have a fitted effect of over 20% in size). A digest of the protocol: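 Cell-based luciferase reporter: MDA-kb2, MMTV promoter (AR + GR response elements). 16 h compound exposure at 37C; ONE-Glo, 30 min RT, luminescence.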

A short description of assay [14]: qHTS assay to identify small molecule antagonists of the androgen receptor (AR) signaling pathway using the MDA cell line - cell viability counter screen (AID 743041; note: nearly all actives have a fitted effect of over 45% in size; note: potency is the fitted concentration of half-maximal effect). A digest of the protocol:
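In this qHTS counter assay, fluorescence intensity after CellTiter-Fluor addition indicated viability of MDA-kb2 AR-luc cells given compounds and R1881 for 16 h at 37C.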

Assay [15] has as its target Androgen receptor (Homo sapiens) (UniProt P10275). The assay is described as follows: qHTS assay to identify small molecule antagonists of the androgen receptor (AR) signaling pathway using the MDA cell line (AID 743042; note: nearly all actives have a fitted effect of over 55% in size; note: potency is the fitted concentration of half-maximal effect). In a few lines: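 MDA-kb2 cells (human breast carcinoma, stably carrying an MMTV-luciferase reporter responsive to AR and GR) were plated at 3,000 cells/well and preincubated 5 hr at 37C, then given compound plus R1881 agonist for 16 h. ONE-Glo luminescence was read.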

Assay [16] in a line: qHTS assay to identify small molecule antagonists of the glucocorticoid receptor (GR) signaling pathway - cell viability counter screen (AID 720693). Note: nearly all actives have a fitted effect of over 55% in size.
The nature of assay [17]: qHTS assay to identify small molecule antagonists of the androgen receptor (AR) signaling pathway - cell viability counter screen (AID 743033; note: nearly all actives have a fitted effect of over 45% in size).
Assay [18] deals with Glucocorticoid receptor (Homo sapiens) (UniProt P04150). The assay can be described thus: qHTS assay to identify small molecule antagonists of the glucocorticoid receptor (GR) signaling pathway (AID 720692; active = well fitted inhibition curve with a large enough effect in the signal ratio in the repeat runs, not every such curve was filed as active; the % refers to the signal ratio). In a few lines: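 Quantitative HTS in antagonist format: HeLa cells expressing endogenous GR and a stably integrated GRE-bla reporter, stimulated with 5 nM dexamethasone (final) alongside test compounds for 18 h.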

Assay [19] concerns the target Androgen receptor (Homo sapiens) (UniProt P10275). The assay can be described thus: qHTS assay to identify small molecule antagonists of the androgen receptor (AR) signaling pathway (AID 743035; active = well fitted inhibition curve with a large enough effect in the signal ratio in the repeat runs, not every such curve was filed as active; the % refers to the signal ratio). A digest of the protocol:
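Quantitative HTS of the Tox21 10K library used HEK293 AR-UAS-bla cells stimulated with R1881 alongside compound for 16 h at 37C, followed by beta-lactamase FRET detection (LiveBLAzer B/G, 2 h, RT).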
% is set by controls: 0 for no effect and ±100 for the full control effect.

Sequence of Androgen receptor (Homo sapiens) (P10275 whole entry, looked up): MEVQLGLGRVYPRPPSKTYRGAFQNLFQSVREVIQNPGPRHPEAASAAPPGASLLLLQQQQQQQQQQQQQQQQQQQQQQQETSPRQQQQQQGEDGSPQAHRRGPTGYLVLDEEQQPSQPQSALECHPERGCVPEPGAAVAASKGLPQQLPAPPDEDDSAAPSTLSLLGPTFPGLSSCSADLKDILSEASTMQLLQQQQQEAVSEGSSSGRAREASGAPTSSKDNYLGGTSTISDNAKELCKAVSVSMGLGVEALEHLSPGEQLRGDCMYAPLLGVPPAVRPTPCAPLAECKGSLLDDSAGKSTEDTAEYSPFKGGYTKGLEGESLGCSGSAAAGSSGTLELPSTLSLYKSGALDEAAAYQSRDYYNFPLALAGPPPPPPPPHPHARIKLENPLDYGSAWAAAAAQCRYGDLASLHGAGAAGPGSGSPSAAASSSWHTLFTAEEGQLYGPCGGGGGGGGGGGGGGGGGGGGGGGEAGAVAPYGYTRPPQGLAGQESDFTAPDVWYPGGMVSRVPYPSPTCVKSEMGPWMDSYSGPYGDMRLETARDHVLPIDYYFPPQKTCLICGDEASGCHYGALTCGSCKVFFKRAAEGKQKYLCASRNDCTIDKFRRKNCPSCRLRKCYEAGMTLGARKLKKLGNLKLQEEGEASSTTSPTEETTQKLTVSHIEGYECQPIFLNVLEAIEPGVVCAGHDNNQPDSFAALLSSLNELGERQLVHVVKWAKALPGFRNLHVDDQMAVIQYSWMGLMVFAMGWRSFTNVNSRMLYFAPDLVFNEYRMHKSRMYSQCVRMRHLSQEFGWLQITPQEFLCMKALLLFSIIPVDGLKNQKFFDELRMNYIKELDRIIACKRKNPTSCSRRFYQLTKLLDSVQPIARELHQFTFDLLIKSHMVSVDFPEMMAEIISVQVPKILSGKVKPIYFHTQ
Sequence of Glucocorticoid receptor (Homo sapiens) (P04150 whole entry, looked up): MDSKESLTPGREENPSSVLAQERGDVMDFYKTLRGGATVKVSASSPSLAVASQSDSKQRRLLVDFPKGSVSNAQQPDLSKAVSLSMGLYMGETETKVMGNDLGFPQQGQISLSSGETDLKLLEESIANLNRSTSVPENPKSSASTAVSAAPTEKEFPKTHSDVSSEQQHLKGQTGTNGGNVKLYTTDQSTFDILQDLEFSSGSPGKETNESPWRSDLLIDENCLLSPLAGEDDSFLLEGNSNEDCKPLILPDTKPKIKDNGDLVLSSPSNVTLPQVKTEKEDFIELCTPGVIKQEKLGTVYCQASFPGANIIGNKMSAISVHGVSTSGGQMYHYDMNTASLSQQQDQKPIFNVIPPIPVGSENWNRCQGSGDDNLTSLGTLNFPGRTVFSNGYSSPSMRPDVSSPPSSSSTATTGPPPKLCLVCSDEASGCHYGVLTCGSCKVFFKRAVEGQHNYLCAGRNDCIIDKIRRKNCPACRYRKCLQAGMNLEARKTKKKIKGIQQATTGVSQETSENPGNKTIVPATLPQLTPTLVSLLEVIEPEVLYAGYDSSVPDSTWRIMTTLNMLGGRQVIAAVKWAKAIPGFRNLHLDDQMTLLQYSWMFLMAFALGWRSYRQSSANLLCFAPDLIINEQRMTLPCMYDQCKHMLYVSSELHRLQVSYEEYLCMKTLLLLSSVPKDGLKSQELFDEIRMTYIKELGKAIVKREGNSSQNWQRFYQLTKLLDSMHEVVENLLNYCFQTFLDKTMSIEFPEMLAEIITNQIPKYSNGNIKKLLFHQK

Take `CCC(C)c1cc([N+](=O)[O-])cc([N+](=O)[O-])c1OC(=O)OC(C)C` (stereo not given): the Potency entry in assay [1], in assay [2], in [3], in assay [4], in [5] and in assay [6] was “inactive” throughout. Moreover, the Potency entry in assay [7], in assay [8], in [9] and in assay [13] was “inactive” each time. Further, the Potency is 30.6 µM (active) in [10]; 48.6 µM (active) in [11]; 30.6 µM (active) in assay [12]; 54.5 µM (active) in [14]; 27.3 µM (active) in assay [15].

Consider `CCCCCCCC/C=C/CCCOC(C)=O`, for which the Potency result in [1], in [2], in assay [3], in [4], in [5] and in assay [6] was “inactive” each time. For the same compound, the Potency result in [7], in assay [8], in assay [9], in assay [16], in [10] and in assay [12] was “inactive” throughout. The Potency entry in assay [17] and in assay [14] was “inactive” throughout.

On to `O=Nc1ccc(NO)cc1`, for which the Potency result in assay [1], in assay [2], in [3], in assay [4], in [5] and in assay [6] was “inactive” in each case. In addition, the Potency result in assay [7], in assay [8], in assay [9], in [16], in assay [10] and in assay [11] was “inactive” each time. Besides, the Potency entry in assay [12], in assay [17] and in assay [14] was “inactive” each time.

In the case of `O=Cc1ccc(F)cc1`, the Potency result in assay [1], in assay [2], in assay [3], in assay [4], in assay [5] and in assay [6] was “inactive” throughout. Further, the Potency result in [7], in [8], in assay [9], in [18], in assay [16] and in [17] was “inactive” throughout. For the same compound, the Potency result in [19], in assay [13], in assay [14] and in assay [15] was “inactive” in each case. In addition, the Potency in assay [11] and in [12] was 19.3 µM (active) throughout.

`CCO[Si](CCCSSSSCCC[Si](OCC)(OCC)OCC)(OCC)OCC`: the Potency result in [1], in assay [2], in [3], in assay [4], in [5] and in assay [6] was “inactive” each time. Also, the Potency entry in [7], in assay [8], in assay [9], in assay [18] and in [14] was “inactive” in each case. Also, the Potency in assay [11] was 61.2 µM (active); in assay [12], 38.6 µM (active).

As to `CCCCN(CCCC)CCC(O)c1cc2c(Cl)cc(Cl)cc2c2cc(C(F)(F)F)ccc12` (stereo not given), the fluorescence, % of fluorescein in assay [1] was -0.0754% [at 18.6 µM]. Also, the fluorescence, % of fluorescent control was -0.0401% [at 18.6 µM] in [2], 0.212% [at 18.6 µM] in [4], -0.0142% [at 18.6 µM] in assay [6] and 0.0481% [at 18.6 µM] in assay [8]. The activity change in assay [3] was -0.0209% [at 18.6 µM, hits give high values]. In [5], the fluorescence, % of Rose Bengal was 0.0098% [at 18.6 µM]. Besides, the fluorescence, % of fluorescein control in assay [7] was -0.0465% [at 18.6 µM]. The Potency result in assay [9], in assay [16], in assay [17] and in assay [14] was “inactive” each time. Moreover, the Potency in assay [10] was 11.4 µM (active); in assay [12] it was 10.1 µM (active).

Take `c1cc2c3c(c1)ccc1cccc(c13)C2`: the Potency result in [1], in assay [2], in assay [3], in assay [4], in assay [5] and in [6] was “inactive” in each case. The Potency entry in assay [7], in assay [8], in assay [9], in assay [16] and in assay [14] was “inactive” throughout.

Source of the values: PubChem BioAssay (Tox21).
